# Measured values: paper PMC7862700, “An all-to-all approach to the identification of sequence-specific readers for epigenetic DNA modifications on cytosine”
# Experiments:
# Assay in all cases: DAPPL (digital affinity profiling via proximity ligation, sequencing); 10 mM Tris-HCl pH 7.5, 50 mM NaCl, 1 mM DTT, 4% glycerol, room temperature, 30 min; GST-TFs on glutathione beads, 16-mer random dsDNA library, 0.1% formaldehyde crosslink after washing; high values mean tight binding
# FLI1 = target: T1, FLI1 (Homo sapiens, UniProt Q01543 1-452); settings: protein: recombinant; tags: N-terminal GST; dsDNA, one strand shown
# T1 sequence: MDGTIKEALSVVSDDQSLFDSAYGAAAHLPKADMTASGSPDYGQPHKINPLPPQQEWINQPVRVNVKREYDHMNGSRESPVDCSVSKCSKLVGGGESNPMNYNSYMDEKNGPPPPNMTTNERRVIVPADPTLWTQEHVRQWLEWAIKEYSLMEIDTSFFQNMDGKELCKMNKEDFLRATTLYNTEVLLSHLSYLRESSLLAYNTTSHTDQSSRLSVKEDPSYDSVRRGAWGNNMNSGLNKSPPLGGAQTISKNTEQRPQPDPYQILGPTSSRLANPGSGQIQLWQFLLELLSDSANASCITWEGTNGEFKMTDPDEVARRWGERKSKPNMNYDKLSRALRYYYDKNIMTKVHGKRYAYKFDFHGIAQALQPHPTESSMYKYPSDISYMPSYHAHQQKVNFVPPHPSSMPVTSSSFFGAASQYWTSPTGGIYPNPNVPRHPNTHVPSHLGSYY
# Summary of the method: (§1)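 Human transcription factors fused to GST were expressed in yeast, captured on glutathione beads, given DNA barcodes and pooled with a GST-only negative control. Pools were incubated with 200 nmole of a 16-mer random double-stranded DNA library in Tris/NaCl/DTT/glycerol buffer at room temperature for 30 min. They were then washed, crosslinked with 0.1% formaldehyde, proximity-ligated (BsaI/T4 ligase, 1 h, 37 °C), PCR-amplified and sequenced on an Illumina NextSeq500. Binding signal is each 6-mer's read frequency for a factor divided by its frequency for the GST control.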
# ELK1 = target: T2, ELK1 (Homo sapiens, UniProt P19419 1-428); settings: protein: recombinant; tags: N-terminal GST; dsDNA, one strand shown
# T2 sequence: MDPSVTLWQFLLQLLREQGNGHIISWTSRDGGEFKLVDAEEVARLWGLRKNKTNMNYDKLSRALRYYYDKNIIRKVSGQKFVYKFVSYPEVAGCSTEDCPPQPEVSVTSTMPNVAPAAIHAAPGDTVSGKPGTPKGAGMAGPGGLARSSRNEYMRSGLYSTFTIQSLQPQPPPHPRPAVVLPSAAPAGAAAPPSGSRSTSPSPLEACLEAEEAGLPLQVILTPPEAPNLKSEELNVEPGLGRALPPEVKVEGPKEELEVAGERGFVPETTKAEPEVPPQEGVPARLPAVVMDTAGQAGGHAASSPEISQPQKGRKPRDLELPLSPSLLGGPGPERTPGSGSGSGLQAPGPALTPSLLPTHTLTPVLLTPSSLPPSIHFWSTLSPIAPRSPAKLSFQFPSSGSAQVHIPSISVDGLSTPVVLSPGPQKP
# Summary of the method: as §1
# GABPA = target: T3, GABPA (Homo sapiens, UniProt Q06546 1-454); settings: protein: recombinant; tags: N-terminal GST; dsDNA, one strand shown
# T3 sequence: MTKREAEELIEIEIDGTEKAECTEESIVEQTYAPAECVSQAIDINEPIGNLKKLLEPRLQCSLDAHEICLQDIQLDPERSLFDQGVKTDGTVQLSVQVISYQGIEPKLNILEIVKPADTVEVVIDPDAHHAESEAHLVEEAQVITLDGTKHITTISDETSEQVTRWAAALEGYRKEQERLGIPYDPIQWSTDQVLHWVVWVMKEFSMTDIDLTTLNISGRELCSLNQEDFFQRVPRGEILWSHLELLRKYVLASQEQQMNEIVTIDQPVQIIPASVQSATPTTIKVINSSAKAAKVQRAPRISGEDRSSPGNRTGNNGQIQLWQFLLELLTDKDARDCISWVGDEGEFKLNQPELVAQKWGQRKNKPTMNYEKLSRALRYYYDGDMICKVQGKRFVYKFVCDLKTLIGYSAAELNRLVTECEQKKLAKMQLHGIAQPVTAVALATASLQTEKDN
# Summary of the method: as §1
# ERG = target: T4, ERG (Homo sapiens, UniProt P11308 1-479); settings: protein: recombinant; tags: N-terminal GST; dsDNA, one strand shown
# T4 sequence: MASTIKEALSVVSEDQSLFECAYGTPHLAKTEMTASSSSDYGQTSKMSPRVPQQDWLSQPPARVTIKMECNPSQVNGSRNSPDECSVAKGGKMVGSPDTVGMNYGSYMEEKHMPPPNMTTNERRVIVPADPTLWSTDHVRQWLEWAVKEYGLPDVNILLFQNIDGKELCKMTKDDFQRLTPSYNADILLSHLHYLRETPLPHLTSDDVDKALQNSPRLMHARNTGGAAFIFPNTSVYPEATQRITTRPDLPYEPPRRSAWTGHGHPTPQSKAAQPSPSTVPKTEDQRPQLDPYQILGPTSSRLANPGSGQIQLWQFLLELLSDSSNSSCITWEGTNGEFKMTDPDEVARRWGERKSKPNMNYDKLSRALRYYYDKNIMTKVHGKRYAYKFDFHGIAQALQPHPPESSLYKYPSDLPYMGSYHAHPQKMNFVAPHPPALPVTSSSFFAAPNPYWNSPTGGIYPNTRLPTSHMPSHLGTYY
# Summary of the method: as §1
# ELF1 = ELF1 (Homo sapiens, UniProt P32519 1-619); settings: protein: recombinant; tags: N-terminal GST; dsDNA, one strand shown
# Summary of the method: as §1
# EHF = target: T5, EHF (Homo sapiens, UniProt Q9NZC4 1-300); settings: protein: recombinant; tags: N-terminal GST; dsDNA, one strand shown
# T5 sequence: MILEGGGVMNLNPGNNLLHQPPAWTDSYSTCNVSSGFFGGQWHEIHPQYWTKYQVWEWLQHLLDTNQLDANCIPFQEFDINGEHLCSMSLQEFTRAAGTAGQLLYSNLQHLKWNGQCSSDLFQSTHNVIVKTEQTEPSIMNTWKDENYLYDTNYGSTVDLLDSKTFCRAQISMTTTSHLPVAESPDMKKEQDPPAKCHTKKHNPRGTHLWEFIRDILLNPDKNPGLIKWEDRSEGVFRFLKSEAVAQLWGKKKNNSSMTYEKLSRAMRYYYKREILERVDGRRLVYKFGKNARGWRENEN
# Summary of the method: as §1
# SPI1 = SPI1 (Homo sapiens, UniProt P17947 1-270); settings: protein: recombinant; tags: N-terminal GST; dsDNA, one strand shown
# Summary of the method: as §1
# SPIB = SPIB (Homo sapiens, UniProt Q01892 1-262); settings: protein: recombinant; tags: N-terminal GST; dsDNA, one strand shown
# Summary of the method: as §1
# ELK3 = target: T6, ELK3 (Homo sapiens, UniProt P41970 1-407); settings: protein: recombinant; tags: N-terminal GST; dsDNA, one strand shown
# T6 sequence: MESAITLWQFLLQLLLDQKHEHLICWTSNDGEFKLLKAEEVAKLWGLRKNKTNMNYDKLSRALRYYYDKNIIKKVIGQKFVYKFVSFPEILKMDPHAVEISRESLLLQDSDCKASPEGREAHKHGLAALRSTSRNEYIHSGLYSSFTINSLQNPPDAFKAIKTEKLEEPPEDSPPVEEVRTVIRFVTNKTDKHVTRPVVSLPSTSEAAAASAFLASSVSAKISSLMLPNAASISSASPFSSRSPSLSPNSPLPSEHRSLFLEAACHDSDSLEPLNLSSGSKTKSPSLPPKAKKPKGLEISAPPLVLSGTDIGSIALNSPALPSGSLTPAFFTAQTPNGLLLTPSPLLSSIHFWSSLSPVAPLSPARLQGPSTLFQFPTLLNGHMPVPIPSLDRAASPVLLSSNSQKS
# Summary of the method: as §1
# FEV = target: T7, FEV (Homo sapiens, UniProt Q99581 1-238); settings: protein: recombinant; tags: N-terminal GST; dsDNA, one strand shown
# T7 sequence: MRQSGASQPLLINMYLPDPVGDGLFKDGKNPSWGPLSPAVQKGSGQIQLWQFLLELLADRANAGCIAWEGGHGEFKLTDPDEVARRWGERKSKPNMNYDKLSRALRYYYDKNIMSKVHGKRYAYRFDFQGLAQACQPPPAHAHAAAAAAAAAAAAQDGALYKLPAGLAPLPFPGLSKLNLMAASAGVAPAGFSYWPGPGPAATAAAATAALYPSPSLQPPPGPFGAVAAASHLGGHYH
# Summary of the method: as §1
# ETV5 = ETV5 (Homo sapiens, UniProt P41161 1-510); settings: protein: recombinant; tags: N-terminal GST; dsDNA, one strand shown
# Summary of the method: as §1
# HSF1 = HSF1 (Homo sapiens, UniProt Q00613 1-529); settings: protein: recombinant; tags: N-terminal GST; chain copies: 3; dsDNA, one strand shown
# Summary of the method: as §1
# SPIC = target: T8, SPIC (Homo sapiens, UniProt Q8N5J4 1-248); settings: protein: recombinant; tags: N-terminal GST; dsDNA, one strand shown
# T8 sequence: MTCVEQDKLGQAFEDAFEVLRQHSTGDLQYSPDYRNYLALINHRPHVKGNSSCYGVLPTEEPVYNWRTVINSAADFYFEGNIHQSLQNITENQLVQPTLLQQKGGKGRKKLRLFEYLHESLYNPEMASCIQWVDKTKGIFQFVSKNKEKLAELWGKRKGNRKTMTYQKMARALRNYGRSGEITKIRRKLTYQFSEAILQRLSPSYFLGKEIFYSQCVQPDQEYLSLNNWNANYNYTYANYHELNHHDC
# Summary of the method: as §1
# ELF4 = ELF4 (Homo sapiens, UniProt Q99607 1-663); settings: protein: recombinant; tags: N-terminal GST; dsDNA, one strand shown
# Summary of the method: as §1
# ELK4 = target: T9, ELK4 (Homo sapiens, UniProt P28324-2 1-405); settings: protein: recombinant; tags: N-terminal GST; dsDNA, one strand shown
# T9 sequence: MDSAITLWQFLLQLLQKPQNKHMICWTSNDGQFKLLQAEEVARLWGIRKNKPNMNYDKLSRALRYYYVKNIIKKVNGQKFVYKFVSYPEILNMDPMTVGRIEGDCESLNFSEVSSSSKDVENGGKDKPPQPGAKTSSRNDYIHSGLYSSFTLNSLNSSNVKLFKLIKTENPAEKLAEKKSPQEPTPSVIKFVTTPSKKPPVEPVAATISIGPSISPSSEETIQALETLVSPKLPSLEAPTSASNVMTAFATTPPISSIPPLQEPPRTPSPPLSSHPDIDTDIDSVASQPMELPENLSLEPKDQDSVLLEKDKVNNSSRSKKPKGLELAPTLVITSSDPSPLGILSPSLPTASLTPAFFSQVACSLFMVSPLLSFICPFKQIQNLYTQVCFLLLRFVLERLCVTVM
# Summary of the method: as §1
# ETV2 = target: T10, ETV2 (Homo sapiens, UniProt O00321 1-342); settings: protein: recombinant; tags: N-terminal GST; dsDNA, one strand shown
# T10 sequence: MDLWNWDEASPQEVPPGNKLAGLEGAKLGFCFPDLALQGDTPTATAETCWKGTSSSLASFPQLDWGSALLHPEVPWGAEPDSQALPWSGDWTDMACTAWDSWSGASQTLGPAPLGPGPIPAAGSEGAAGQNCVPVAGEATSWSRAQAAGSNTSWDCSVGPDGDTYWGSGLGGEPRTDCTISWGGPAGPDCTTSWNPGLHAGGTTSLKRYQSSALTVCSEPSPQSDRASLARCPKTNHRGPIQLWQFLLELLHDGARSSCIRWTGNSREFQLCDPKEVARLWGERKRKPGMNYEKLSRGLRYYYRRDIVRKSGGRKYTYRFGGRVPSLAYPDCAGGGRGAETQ
# Summary of the method: as §1
# ELF3 = target: T11, ELF3 (Homo sapiens, UniProt P78545 1-371); settings: protein: recombinant; tags: N-terminal GST; dsDNA, one strand shown
# T11 sequence: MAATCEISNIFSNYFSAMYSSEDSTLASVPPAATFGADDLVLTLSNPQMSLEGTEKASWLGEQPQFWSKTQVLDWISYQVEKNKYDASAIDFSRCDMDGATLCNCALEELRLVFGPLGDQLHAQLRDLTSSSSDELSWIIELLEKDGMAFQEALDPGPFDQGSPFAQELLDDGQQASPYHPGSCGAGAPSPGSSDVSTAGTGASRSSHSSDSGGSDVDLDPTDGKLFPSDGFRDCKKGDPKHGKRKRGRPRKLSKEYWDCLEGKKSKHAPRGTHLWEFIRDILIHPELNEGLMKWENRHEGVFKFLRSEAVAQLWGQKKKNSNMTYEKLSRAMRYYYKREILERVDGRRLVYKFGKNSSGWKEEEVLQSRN
# Summary of the method: as §1
# CRX = CRX (Homo sapiens, UniProt O43186 1-299); settings: protein: recombinant; tags: N-terminal GST; dsDNA, one strand shown
# Summary of the method: as §1
# ETV1 = ETV1 (Homo sapiens, UniProt P50549 1-477); settings: protein: recombinant; tags: N-terminal GST; dsDNA, one strand shown
# Summary of the method: as §1
# Chain of ELF4 (Q99607 whole entry): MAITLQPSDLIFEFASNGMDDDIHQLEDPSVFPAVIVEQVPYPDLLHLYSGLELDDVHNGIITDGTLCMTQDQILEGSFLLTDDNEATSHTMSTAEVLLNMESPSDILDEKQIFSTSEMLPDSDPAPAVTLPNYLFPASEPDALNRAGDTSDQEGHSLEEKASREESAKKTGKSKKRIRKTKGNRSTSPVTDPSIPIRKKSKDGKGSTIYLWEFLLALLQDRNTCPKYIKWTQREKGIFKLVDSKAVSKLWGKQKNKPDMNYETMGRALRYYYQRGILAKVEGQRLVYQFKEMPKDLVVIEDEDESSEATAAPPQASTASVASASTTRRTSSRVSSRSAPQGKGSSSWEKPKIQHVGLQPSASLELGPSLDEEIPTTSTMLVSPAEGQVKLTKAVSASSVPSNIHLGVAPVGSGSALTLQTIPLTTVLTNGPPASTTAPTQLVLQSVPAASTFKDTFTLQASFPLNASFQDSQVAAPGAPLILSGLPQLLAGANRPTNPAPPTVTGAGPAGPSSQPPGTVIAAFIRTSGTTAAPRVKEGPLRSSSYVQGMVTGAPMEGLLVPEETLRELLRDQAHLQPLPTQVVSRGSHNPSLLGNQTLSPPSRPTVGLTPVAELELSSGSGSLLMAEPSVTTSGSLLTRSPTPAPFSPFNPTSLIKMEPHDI
# Chain of ELF1 (P32519 whole entry): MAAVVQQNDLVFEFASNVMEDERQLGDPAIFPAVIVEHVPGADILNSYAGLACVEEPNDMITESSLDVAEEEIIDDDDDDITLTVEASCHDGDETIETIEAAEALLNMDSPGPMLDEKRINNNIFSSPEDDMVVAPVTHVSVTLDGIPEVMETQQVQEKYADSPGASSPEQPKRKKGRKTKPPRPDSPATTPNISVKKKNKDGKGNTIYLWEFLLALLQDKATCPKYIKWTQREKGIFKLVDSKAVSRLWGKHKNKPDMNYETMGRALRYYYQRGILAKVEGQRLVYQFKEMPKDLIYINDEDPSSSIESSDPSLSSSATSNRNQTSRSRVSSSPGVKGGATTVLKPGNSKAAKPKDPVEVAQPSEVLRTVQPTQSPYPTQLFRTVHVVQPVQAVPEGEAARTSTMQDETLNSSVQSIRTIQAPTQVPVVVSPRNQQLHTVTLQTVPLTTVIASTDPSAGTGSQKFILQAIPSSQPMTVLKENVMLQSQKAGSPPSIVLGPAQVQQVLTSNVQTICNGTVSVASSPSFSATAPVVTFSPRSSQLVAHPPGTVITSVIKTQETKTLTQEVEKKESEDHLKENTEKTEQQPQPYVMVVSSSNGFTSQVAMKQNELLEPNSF
# Chain of HSF1 (Q00613 whole entry): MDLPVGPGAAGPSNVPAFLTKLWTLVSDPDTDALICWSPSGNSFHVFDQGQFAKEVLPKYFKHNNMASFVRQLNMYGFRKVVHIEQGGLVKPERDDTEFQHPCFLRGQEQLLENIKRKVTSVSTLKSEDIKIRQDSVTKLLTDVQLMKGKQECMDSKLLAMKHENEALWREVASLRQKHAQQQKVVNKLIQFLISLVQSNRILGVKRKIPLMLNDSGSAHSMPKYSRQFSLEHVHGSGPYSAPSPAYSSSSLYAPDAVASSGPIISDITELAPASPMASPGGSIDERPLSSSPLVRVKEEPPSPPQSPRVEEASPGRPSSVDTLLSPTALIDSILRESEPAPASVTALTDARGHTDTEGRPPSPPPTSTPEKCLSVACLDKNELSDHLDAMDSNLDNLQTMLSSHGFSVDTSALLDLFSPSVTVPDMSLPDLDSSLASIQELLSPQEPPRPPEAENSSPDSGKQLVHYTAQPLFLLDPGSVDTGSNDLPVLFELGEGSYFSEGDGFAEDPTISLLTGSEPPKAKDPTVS
# Chain of ETV1 (P50549 whole entry): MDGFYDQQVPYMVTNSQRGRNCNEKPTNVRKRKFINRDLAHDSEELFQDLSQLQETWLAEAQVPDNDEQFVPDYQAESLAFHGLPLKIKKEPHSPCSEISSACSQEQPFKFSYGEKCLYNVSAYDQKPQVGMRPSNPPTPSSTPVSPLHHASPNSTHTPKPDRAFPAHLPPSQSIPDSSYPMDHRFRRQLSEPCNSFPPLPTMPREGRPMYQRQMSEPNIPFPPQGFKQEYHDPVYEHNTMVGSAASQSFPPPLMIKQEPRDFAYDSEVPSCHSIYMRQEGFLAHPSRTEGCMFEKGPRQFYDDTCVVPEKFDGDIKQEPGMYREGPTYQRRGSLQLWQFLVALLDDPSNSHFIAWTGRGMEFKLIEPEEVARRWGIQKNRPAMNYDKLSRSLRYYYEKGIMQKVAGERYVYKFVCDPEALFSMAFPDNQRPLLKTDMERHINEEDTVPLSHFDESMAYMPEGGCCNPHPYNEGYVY
# Chain of CRX (O43186 whole entry): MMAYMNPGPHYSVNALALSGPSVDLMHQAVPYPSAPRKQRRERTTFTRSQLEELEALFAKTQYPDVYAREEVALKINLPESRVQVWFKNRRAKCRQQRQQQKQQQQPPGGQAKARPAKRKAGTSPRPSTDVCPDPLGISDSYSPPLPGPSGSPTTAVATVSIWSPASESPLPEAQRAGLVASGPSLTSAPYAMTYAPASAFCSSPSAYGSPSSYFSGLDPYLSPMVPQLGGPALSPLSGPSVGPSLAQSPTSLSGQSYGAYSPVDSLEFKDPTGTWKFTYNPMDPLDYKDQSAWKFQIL
# Chain of SPIB (Q01892 whole entry): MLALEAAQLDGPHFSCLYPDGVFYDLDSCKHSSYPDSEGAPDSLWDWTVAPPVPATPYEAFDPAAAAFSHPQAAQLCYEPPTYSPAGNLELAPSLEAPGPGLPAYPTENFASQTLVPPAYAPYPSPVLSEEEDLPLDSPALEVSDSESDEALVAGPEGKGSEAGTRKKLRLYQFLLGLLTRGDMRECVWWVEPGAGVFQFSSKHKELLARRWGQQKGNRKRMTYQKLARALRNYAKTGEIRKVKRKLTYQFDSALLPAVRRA
# Chain of ETV5 (P41161 whole entry): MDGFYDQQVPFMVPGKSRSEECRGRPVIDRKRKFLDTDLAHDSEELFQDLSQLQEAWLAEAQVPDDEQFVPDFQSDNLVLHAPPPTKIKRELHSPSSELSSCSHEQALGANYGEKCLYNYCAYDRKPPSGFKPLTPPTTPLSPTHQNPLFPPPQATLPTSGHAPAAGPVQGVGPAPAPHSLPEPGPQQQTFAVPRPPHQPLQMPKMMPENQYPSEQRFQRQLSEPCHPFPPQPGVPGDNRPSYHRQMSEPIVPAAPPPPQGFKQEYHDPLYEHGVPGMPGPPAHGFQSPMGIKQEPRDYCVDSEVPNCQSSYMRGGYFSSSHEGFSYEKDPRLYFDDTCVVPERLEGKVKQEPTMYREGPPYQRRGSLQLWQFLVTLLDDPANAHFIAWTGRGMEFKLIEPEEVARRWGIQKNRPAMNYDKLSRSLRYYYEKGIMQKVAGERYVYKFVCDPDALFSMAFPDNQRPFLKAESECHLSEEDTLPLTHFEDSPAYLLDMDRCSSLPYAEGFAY
sequence,measurement,setting,value
TCTCCT,binding signal,FLI1,"1.45 fold enrichment (6-mer frequency, TF over GST control)"
same,binding signal,ELK1,"1.41 fold enrichment (6-mer frequency, TF over GST control)"
same,binding signal,GABPA,"1.53 fold enrichment (6-mer frequency, TF over GST control)"
same,binding signal,ERG,"1.37 fold enrichment (6-mer frequency, TF over GST control)"
same,binding signal,ELF1,"1.38 fold enrichment (6-mer frequency, TF over GST control)"
same,binding signal,EHF,"1.43 fold enrichment (6-mer frequency, TF over GST control)"
same,binding signal,SPI1,"1.6 fold enrichment (6-mer frequency, TF over GST control)"
same,binding signal,SPIB,"1.4 fold enrichment (6-mer frequency, TF over GST control)"
same,binding signal,ELK3,"1.46 fold enrichment (6-mer frequency, TF over GST control)"
same,binding signal,FEV,"1.43 fold enrichment (6-mer frequency, TF over GST control)"
same,binding signal,ETV5,"1.33 fold enrichment (6-mer frequency, TF over GST control)"
same,binding signal,HSF1,"1.55 fold enrichment (6-mer frequency, TF over GST control)"
same,binding signal,SPIC,"1.59 fold enrichment (6-mer frequency, TF over GST control)"
same,binding signal,ELF4,"1.51 fold enrichment (6-mer frequency, TF over GST control)"
same,binding signal,ELK4,"1.38 fold enrichment (6-mer frequency, TF over GST control)"
same,binding signal,ETV2,"1.43 fold enrichment (6-mer frequency, TF over GST control)"
same,binding signal,ELF3,"1.7 fold enrichment (6-mer frequency, TF over GST control)"
same,binding signal,CRX,"1.55 fold enrichment (6-mer frequency, TF over GST control)"
same,binding signal,ETV1,"1.49 fold enrichment (6-mer frequency, TF over GST control)"
